This is an account of results in PubChem BioAssay (NCI).

This is part of a sample that, as a whole, favours compounds with a hit. Of some 83,000 tested, about 20% had one in any assay.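 Negative percent growth values reflect cell death: -40 means 40% of the cells present at the start died, and -100 means all died.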 Unmarked numbers belong to inactive results. The source made the active and inactive calls. How the source made its calls: active means growth percent below 10; inactive means the rest.

Common to all, as to assay: NCI-60 one-dose screen, 48 h (100 = growth as untreated, 0 = no growth, -100 = all killed)
What all share (conditions): 10 µM unless noted

Test [1] deals with NCI-H23 lung.
The test system of test [2] is NCI-H226 lung.
The test system of test [3] is NCI-H322M lung.
Test [4] has as its system HOP-62 NSCLC.
Test [5] concerns NCI-H460 lung.
Test [6] relates to HOP-92 NSCLC.
Test [7] deals with NCI-H522 lung.
The test system of test [8] is A549/ATCC NSCLC.
The test system of test [9] is 786-0 renal.
The test system of test [10] is COLO 205 colon.
Test [11] deals with DU-145 prostate.
The test system of test [12] is K-562 leukemia.
The subject of test [13] is MALME-3M melanoma.
Test [14] concerns MDA-MB-231 breast.
Test [15] deals with RXF 393 renal.
In test [16] the test system is SF-268 CNS.
Test [17] concerns SF-295 CNS.
Test [18] deals with SF-539 CNS.
The subject of test [19] is M14 melanoma.
The test system of test [20] is UACC-257 melanoma.

For the compound `COc1ccc(C2c3ccccc3NC(=O)N2C2CCN(C)CC2)c(OC)c1` (configuration not stated), the growth in test [1] was 100%; in test [2] it was 94.1%; in test [3], 95.9%; in test [4] it was 101%; in test [5] it was 101%; in test [6] it was 79.9%. Besides, the growth in test [7] is 89.5%; in [8], 103%; in test [9], 102%; in test [10], 106%; in test [11] it was 105%; in test [12], 93.1%. The growth in test [13] is 88.1%; in test [14] it was 91.9%; in test [15], 97.1%; in [16], 98.2%; in [17] it was 90.6%; in [18] it was 95.2%. For the same compound, in test [19], the growth was 85.3%.
As to `COc1cc(-c2cc(-c3nc4ccc(F)cc4[nH]3)[nH]n2)cc(OC)c1OC`, the growth in [1] was 15.8%; in [2] it was -11.1% (active); in test [3], 48.7%; in [4], 8.23% (active); in test [5], 33.5%; in [6], 25.8%. Moreover, the growth was 9.45% (active) in test [7]; 29% in test [8]; 53.7% in test [9]; 20.9% in [10]; 35.5% in test [11]; 0.735% (active) in test [12]. The growth in test [13] was 7.29% (active); in test [14], 49.4%; in test [15], 36.5%; in test [16], 36.4%; in test [18] it was 52.6%; in test [20], 29.6%. The growth in [19] was 21.5%.
For the compound `COc1cccc(-c2nn(-c3ccccc3)cc2-c2ccnc(NCCCNS(=O)(=O)c3ccc(C(F)(F)F)cc3)c2)c1`, the growth is 28.6% in test [1]; 36.6% in [2]; 68.6% in test [3]; 61.3% in test [4]; 25.4% in test [5]; 5.37% (active) in [6]. In addition, the growth is 17.4% in [7]; 24.4% in test [8]; 16.1% in test [9]; -1.71% (active) in [10]; 59.6% in [11]; 8.17% (active) in test [12]. Also, the growth is 25.8% in test [13]; 6.9% (active) in [14]; -7.54% (active) in [15]; 43.9% in test [16]; 14.5% in test [17]; 46.4% in test [18]. Besides, the growth in test [19] was 22.1%.
With `C/C(=N\Nc1cc(C)c2ccccc2n1)c1ccccn1`, the growth in test [1] is 14%; in test [2], -2.65% (active); in [3], -2.12% (active); in test [4] it was 15.1%; in test [5], -44.7% (active); in test [6], -13.9% (active). Also, the growth was -25.7% (active) in test [7]; -0.781% (active) in [8]; -63.9% (active) in test [9]; 3.41% (active) in test [10]; 18.3% in [11]; -41.4% (active) in [12]. The growth is -77.9% (active) in [13]; -28.7% (active) in test [14]; -77.4% (active) in test [15]; -6.64% (active) in test [16]; -53.8% (active) in [18]; -62.1% (active) in test [20]. Further, the growth in test [19] is -81.4% (active).
As for `Nc1c(C(=O)Nc2cccc3ccccc23)sc2nc3c(cc12)CCCC3`, the growth was 23.1% in test [1]; 63.1% in test [2]; 51.7% in [3]; 29.9% in test [4]; 16.4% in test [5]; 44% in [6]. In addition, the growth is 11.7% in test [7]; 17.8% in test [8]; 34.7% in test [9]; -3.36% (active) in test [10]; 19.3% in test [11]; 9.59% (active) in test [12]. The growth was 78% in [13]; 33.2% in test [14]; 27.4% in test [15]; 50.1% in test [16]; 14.6% in test [17]; 8.91% (active) in test [18]. For the same compound, the growth in test [19] was 7.77% (active).
For `Cc1ccc(-c2ccc(Nc3ccccc3)nn2)cc1S(N)(=O)=O`, the growth is 96.2% in [1]; 99.2% in test [2]; 108% in test [3]; 107% in test [4]; 82.9% in test [5]; 98.9% in test [6]. Further, the growth was 96.1% in [7]; 79.4% in [8]; 103% in [9]; 96% in test [10]; 85.2% in test [11]; 21.3% in test [12]. For the same compound, the growth was 73.5% in test [13]; 89.2% in test [14]; 91.8% in [15]; 97.4% in [16]; 82.3% in [18]; 96.4% in test [20]. For the same compound, the growth in test [19] was 83.2%.
`O=S(=O)(NCCNc1cc(-c2cn(-c3ccccc3)nc2-c2cccc(O)c2)ccn1)c1ccc(F)cc1`: the growth is 33.6% in test [1]; 45.1% in test [2]; 58.7% in [3]; 48% in [4]; 22.9% in test [5]; 35.7% in test [6]. For the same compound, the growth was 4.98% (active) in test [7]; 26.9% in test [8]; -9.01% (active) in test [9]; -49.3% (active) in [10]; 55.3% in test [11]; 1.3% (active) in test [12]. The growth in [13] was 14.5%; in test [14] it was -9.05% (active); in test [15] it was 35%; in [16] it was 40.4%; in test [17], 10.4%; in [18], 44.4%. The growth in test [19] was 14.2%.
For the compound `CC(CNc1nc(Nc2ccc(Cl)c(Cl)c2)nc(C(Cl)(Cl)Cl)n1)N(C)C` (configuration not stated), the growth in test [1] is 14.2%; in test [2] it was 40.8%; in test [3], 27.6%; in [4], -68.4% (active); in test [5], -63% (active); in test [6], -17.7% (active). Further, the growth in test [7] is -86.8% (active); in [8] it was 4.96% (active); in test [9], -77.3% (active); in [10], -77.7% (active); in [11], 5.37% (active); in test [12], -54% (active). Moreover, the growth was 15.6% in test [13]; -62.6% (active) in test [14]; -24.3% (active) in [15]; 11.5% in [16]; 16.3% in [18]; -8.37% (active) in test [20]. Moreover, the growth in [19] is -60.6% (active).
For `COc1ccc(-c2cc(/C=C/C(=O)c3ccc(N)cc3)[nH]n2)cc1`, the growth in test [1] was 27.3%; in test [2], 24.5%; in [3] it was 12.4%; in test [4], 15.4%; in [5] it was -50% (active); in test [6], 73.6%. In addition, the growth is -24.3% (active) in test [7]; 18.6% in test [8]; 17.8% in test [9]; 7.56% (active) in test [10]; 11.9% in test [11]; -2.07% (active) in [12]. Further, the growth in test [13] is 54.3%; in [14], 35.7%; in test [15] it was 20%; in [16] it was 17%; in test [18], 1.33% (active); in test [20] it was 58.9%. In addition, in test [19], the growth is 23%.
`[B-][N+](CC)(CC)c1ccccc1`: the growth in test [1] is 105%; in [2], 106%; in [3], 96.9%; in [4], 101%; in test [5] it was 110%; in [6] it was 81.9%. In addition, the growth in test [7] is 96.5%; in [8] it was 102%; in test [9], 105%; in [10] it was 102%; in [11] it was 106%; in [12], 105%. Further, the growth in test [13] was 98.1%; in [14], 119%; in test [15], 115%; in test [16], 103%; in [18], 97%; in test [20], 105%. In addition, the growth in test [19] is 88.6%.
As to `CC(C)=CCC/C(C)=C/CC/C(C)=C/CSC[C@H](NC(=O)CCCCCN1CCN(C)CC1)C(=O)NC1CCCCCC1`, the growth is 58.1% in test [1]; 82.1% in test [2]; 88.7% in test [3]; 91.7% in test [4]; 2.84% (active) in [5]; 32.6% in test [6]. The growth was 59.8% in test [7]; 64.2% in test [8]; 75.9% in test [9]; -71% (active) in test [10]; 53% in test [11]; -17.4% (active) in test [12]. For the same compound, the growth in [13] was -13.7% (active); in test [14] it was -89.1% (active); in test [15] it was 80.3%; in test [16], 75.1%; in [18], 82.9%; in [20], 76.2%. In test [19], the growth is 83.7%.
On to `COc1ccc2nc(-c3cc(-c4cc(OC)c(OC)c(OC)c4)n[nH]3)[nH]c2c1`, for which the growth in [1] was 7.44% (active); in test [2], -48.9% (active); in [3], 31.1%; in test [4], -1.25% (active); in test [5] it was 25.2%; in test [6], 22%. Moreover, the growth in [7] was -15.1% (active); in test [8] it was 6.33% (active); in [9], 59.5%; in test [10] it was -20% (active); in test [11], 11.8%; in test [12] it was -10.7% (active). Further, the growth in test [13] was -40.4% (active); in [14], 36.2%; in test [15] it was 45.8%; in test [16] it was 10.7%; in test [18], 34.4%; in test [20], -13.4% (active). The growth in test [19] is 9.11% (active).
With `Cc1cc(Cl)c2c(N(C)C)cccc2n1`, the growth in [1] was 96%; in test [2], 101%; in test [3] it was 89.9%; in [4], 102%; in [5], 104%; in test [6], 115%. For the same compound, the growth was -75.5% (active) in [7]; 100% in test [8]; 102% in test [9]; 105% in test [10]; 106% in [11]; 59.5% in test [12]. Also, the growth was 87.2% in [13]; 92.8% in [14]; 116% in [15]; 111% in test [16]; 106% in test [18]; 102% in [20]. In addition, the growth in test [19] was 92%.
